Test results as given in PubChem BioAssay AID504697 (The Scripps Research Institute Molecular Screening Center, 2011).
The source made the active and inactive calls.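 How the source made its calls: active means EC50 at or below 10 µM; inactive means EC50 above 10 µM.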

test: compound autofluorescence in calcium buffer – biochemical, fluorescence, no RTF in test wells, artefact control for cardiac thin filament activator project, dose response (AID 504697); conditions: artifact counterscreen;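 further: emission near 535 nm under roughly 485 nm excitation as for IANBD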

SMILES | EC50
O=[N+]([O-])c1ccc(N2CCCC2)c2ncccc12 | 23.5 µM (inactive)
CNS(=O)(=O)c1ccc(N=Cc2c(O)n(-c3ccccc3)c(=O)[nH]c2=O)cc1 | > 71.5 µM (inactive)
Cc1cc(N2CCCC2)ccc1C=C(C#N)C#N | 14.4 µM (inactive)
COc1ccc(OC)c(-n2c(O)c(C=NCCN3CCNCC3)c(=O)[nH]c2=S)c1 | > 71.5 µM (inactive)
CC(=O)OCC[N+](C)(C)C | > 71.4 µM [compound-only fluorescence in RTF assay buffer with Ca2+ (no RTF in test wells)] (inactive)
C=CCN1C(=O)/C(=C/c2ccc(N3CCOCC3)o2)C(=O)NC1=S | 14 µM (inactive)
O=c1[nH]c(=O)n(Cc2ccc(F)cc2)c(O)c1/C=N/Nc1ccccc1 | > 71.5 µM (inactive)
CCC1(C)OC(c2ccccc2)=C/C(=C/C=C2C(=O)NC(=O)NC2=O)O1 (centres undefined) | 2.73 µM (active)
CN1C(=O)/C(=C/c2ccc(N3CCCCCC3)o2)C(=O)NC1=S | 5 µM (active)
Cc1ccc(-n2c(O)c(/C=C/C=Nc3ccccc3)c(=O)[nH]c2=O)cc1 | 10.6 µM (inactive)
O=C(CN1CCN(c2ccccc2F)CC1)Nc1cccnc1Cl | > 71.5 µM (inactive)
Cc1cc(Cl)nc(N)n1 | > 71.4 µM (inactive)
O=[N+]([O-])c1ccc(N2CCCCCC2)c2nonc12 | 1.17 µM (active)
C/C(=N\N1CCCCC1c1cccnc1)c1c(O)n(C2CCCCC2)c(=S)[nH]c1=O (centres undefined) | 39.3 µM (inactive)
